The supplement of paper PMC4380459

Tested on: tubulin (bovine brain)
Experiment: tubulin polymerization end-point dOD, fold change relative to DMSO vehicle; higher = more polymerization (stabilization)
Settings: 50 µM; 60 min; 37 °C
In short: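 In 384-well plates, compound at a final 50 μM in 0.5% DMSO was assembled on ice with bovine brain tubulin (4 mg/ml in G-PEM buffer) from the Cytoskeleton HTS-Tubulin polymerization kit, then read at 340 nm every minute for 1 hour at 37°C in a Tecan reader. Each value is the end-point change in optical density as percent fold change versus DMSO vehicle, scaled per run by the means and standard deviations of DMSO and reference-control wells.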

Row | SMILES | tubulin polymerization end-point dOD
1 | COc1ccc2nc(/C=C/c3cccc(F)c3)sc2c1 | 6.83%
2 | Cc1ccc2cc(CN(CC3CCCO3)C(=S)Nc3ccccc3)c(=O)[nH]c2c1 (stereo not given) | 0.1%
3 | CC1Cc2ccccc2N1C(=O)CSc1nnc(-c2cc3ccccc3cc2O)n1C (stereo not given) | -10.6%
4 | CC(=O)N1c2ccc(NC(=O)c3cc4cccc(C)c4nc3C)cc2CC1C (stereo not given) | 0.65%
5 | O=C1CCCN1Cc1ccc(-c2ccccc2CNc2ncccn2)cc1 | -32.9%
6 | Cc1cc2nc(-c3ccc(SCC#N)nc3)[nH]c2cc1C | 51.8%
7 | Nc1nc(SCC(=O)NC2CCCCC2)nc2sc3c(c12)CCCC3 | -12%
8 | CCC(C)Cc1c(C)sc2nc(SCc3nnc(C)o3)[nH]c(=O)c12 (stereo not given) | -13.9%
9 | COc1ccc(C)cc1NC(=O)CSc1nc2ccc(C(C)C)cc2cc1C#N | -41.3%
10 | C/C(=N\NC(=O)c1cccc(F)c1)c1ccc(Br)s1 | 9.02%
11 | COC(=O)Nc1nc2cc(C(=O)c3ccccc3)ccc2[nH]1 [Mebendazole] | 6.22%
12 | Cc1ccc(C2=NN(C(=O)c3ccncc3)C(c3ccccc3F)C2)cc1 (stereo not given) | -4.53%
13 | O=C(Nc1ncc(Cc2ccc(F)cc2)s1)c1ccc2c(c1)OCO2 | 20.1%
14 | Cc1ccc(C(=O)Nc2nc3ccc(Cl)cc3s2)cn1 | -82.9%
15 | CCCn1c(SCC(=O)Nc2ccccc2OC)nnc1-c1cccnc1 | -56.1%
16 | COc1ccc(OC)c(NC(=O)CSc2nc3cc4c(cc3cc2C)CCC4)c1 | 20.5%
17 | CCOc1ccc(C(=O)N(Cc2cccs2)Cc2cc3cc(C)ccc3[nH]c2=O)cc1 | 27.2%
18 | COc1ccc2cc(CNc3ncnc4[nH]ncc34)ccc2c1 | -12.6%
19 | COc1ccc(CCNC(=O)CSc2nc3cc4c(cc3cc2C)OCO4)cc1OC | -49.9%
20 | CCC1c2ccsc2CC[NH+]1Cc1ccc(N2CCCC2=O)cc1 (stereo not given) | -43.7%
21 | COc1cccc(/C=N/NC(=O)c2ccc(N3CCCC3=O)cc2)c1 | 11.9%
22 | Cc1ccc(C(=O)CSc2nc3c(C)cccc3cc2C#N)cc1 | -15.2%
23 | O=C(Nc1ccccc1Cl)N(Cc1cccs1)Cc1cc2cc3c(cc2[nH]c1=O)OCCO3 | -17.8%
24 | Cc1ccc2nc(NC(=O)c3cc(Br)c[nH]3)sc2c1 | -51.9%
25 | COc1cc2c(cc1OC)C(c1cccs1)N(C(=O)Nc1ccc(Cl)cc1)CC2 (stereo not given) | 70.5%
26 | CCc1ccc2nc(SCC(=O)Nc3ccccc3OC)c(C#N)cc2c1 | -25%
27 | Oc1ccccc1-c1nc2ccc(Cl)cn2c1NCc1ccc2c(c1)OCO2 | 7.3%
28 | Cc1cc2c(cc(C(=O)OCC(=O)NCc3ccco3)n2C)s1 | 39.4%
29 | Cc1cc(NC(=O)CSc2nnc3c(C)cc4c(C)ccc(C)c4n23)no1 | -40.7%
30 | CCOc1ccc2nc(SCC(=O)Nc3ccc(OC)cc3OC)c(C)cc2c1 | 14.5%
